Experimental data from PubChem BioAssay (NCI).
This is part of a sample that, as a whole, favours compounds with a hit. Of some 83,000 tested, about 20% had one in any assay.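 The test compound was applied at a single concentration to cells in 96-well plates for 48 hours, and percent growth was recorded.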 Activity calls are given as the source filed them. The calls were made as follows: active = growth percent below 10; inactive = the rest.

Experiments:
Assay in all cases: NCI-60 one-dose screen, 48 h (100 = growth as untreated, 0 = no growth, -100 = all killed)
Conditions in all cases: 10 µM unless noted
HT29 colon = test system: HT29 colon
SNB-75 CNS = test system: SNB-75 CNS
SNB-19 CNS = test system: SNB-19 CNS
U251 CNS = test system: U251 CNS
PC-3 prostate = test system: PC-3 prostate
SK-MEL-5 melanoma = test system: SK-MEL-5 melanoma
UACC-62 melanoma = test system: UACC-62 melanoma
LOX IMVI melanoma = test system: LOX IMVI melanoma
SK-MEL-28 melanoma = test system: SK-MEL-28 melanoma
SK-MEL-2 melanoma = test system: SK-MEL-2 melanoma

Measured: growth

Nc1nonc1-c1nc2ccccc2n1CC(=O)Nc1ccc2c(c1)COC2=O
inactive: HT29 colon 85.1% | SNB-75 CNS 36.5% | SNB-19 CNS 87.6% | U251 CNS 94.4% | PC-3 prostate 80% | SK-MEL-5 melanoma 77.8% | UACC-62 melanoma 72.9% | LOX IMVI melanoma 73.2% | SK-MEL-28 melanoma 93.1% | SK-MEL-2 melanoma 89.4%

O=C(O)C(=O)O
inactive: HT29 colon 109% | SNB-75 CNS 67.4% | SNB-19 CNS 91.7% | U251 CNS 90% | PC-3 prostate 110% | SK-MEL-5 melanoma 99.5% | UACC-62 melanoma 98.7% | LOX IMVI melanoma 92.9% | SK-MEL-28 melanoma 99.5% | SK-MEL-2 melanoma 88.3%

Cc1nn(-c2ccc(Br)cc2)c2nc3c(nc12)C(=O)C(=O)c1ccccc1-3
inactive: HT29 colon 99.8% | SNB-75 CNS 85.7% | SNB-19 CNS 92.5% | U251 CNS 103% | PC-3 prostate 87.7% | SK-MEL-5 melanoma 89.6% | UACC-62 melanoma 90.6% | LOX IMVI melanoma 88.1% | SK-MEL-28 melanoma 96.3% | SK-MEL-2 melanoma 102%

CCOC(=O)c1ccccc1OC(=O)NNc1ccccc1
inactive: HT29 colon 109% | SNB-75 CNS 78.9% | SNB-19 CNS 90.7% | U251 CNS 83.2% | PC-3 prostate 34.9% | SK-MEL-5 melanoma 57.2% | UACC-62 melanoma 21.5% | LOX IMVI melanoma 73.5% | SK-MEL-28 melanoma 93.6% | SK-MEL-2 melanoma 33.2%

O=C(COC(=O)[C@H](C[Se][Se]C[C@H](NC(=O)c1ccc(Br)cc1F)C(=O)OCC(=O)c1ccc(F)cc1)NC(=O)c1ccc(Br)cc1F)c1ccc(F)cc1
active: HT29 colon 3.66% | SNB-75 CNS -100% | SNB-19 CNS -86.3% | U251 CNS -100% | PC-3 prostate -51.6% | SK-MEL-5 melanoma -18.8% | UACC-62 melanoma -4.12% | LOX IMVI melanoma -83% | SK-MEL-28 melanoma -90.6% | SK-MEL-2 melanoma -58.9%

O=C1/C(=N/O)CCc2ccccc21
inactive: HT29 colon 101% | SNB-75 CNS 82.2% | SNB-19 CNS 100% | U251 CNS 103% | PC-3 prostate 59.8% | SK-MEL-5 melanoma 102% | UACC-62 melanoma 87.6% | LOX IMVI melanoma 76.5% | SK-MEL-28 melanoma 121% | SK-MEL-2 melanoma 113%

COc1ccc(/C=C2\NC(=S)NC2=O)cc1
inactive: HT29 colon 110% | SNB-75 CNS 106% | SNB-19 CNS 109% | U251 CNS 102% | PC-3 prostate 106% | SK-MEL-5 melanoma 107% | UACC-62 melanoma 95.3% | LOX IMVI melanoma 112% | SK-MEL-28 melanoma 119% | SK-MEL-2 melanoma 109%

CC(c1cc(Cl)ccc1O)c1cc(Cl)ccc1O
inactive: SNB-75 CNS 35.8% | SNB-19 CNS 68.5% | U251 CNS 19.2% | PC-3 prostate 25.9% | UACC-62 melanoma 44.8% | LOX IMVI melanoma 30.1% | SK-MEL-28 melanoma 33.5%
active: HT29 colon 2.77% | SK-MEL-5 melanoma 7.93% | SK-MEL-2 melanoma -16.8%

O=C(CCc1nnc2sc(Cc3ccccc3Cl)nn12)c1nc2ccccc2[nH]1
inactive: HT29 colon 99.4% | SNB-75 CNS 78.7% | SNB-19 CNS 96.2% | U251 CNS 97% | PC-3 prostate 85.5% | SK-MEL-5 melanoma 91.8% | UACC-62 melanoma 83.9% | LOX IMVI melanoma 87.9% | SK-MEL-28 melanoma 110% | SK-MEL-2 melanoma 93%

Cc1ccc(C(=O)Nc2ccc(Cl)cc2C(=O)NCc2ccccc2)cc1
inactive: HT29 colon 23.3% | SNB-75 CNS 67.3% | SNB-19 CNS 92.8% | U251 CNS 81.5% | PC-3 prostate 76.6% | SK-MEL-5 melanoma 78.4% | UACC-62 melanoma 70.7% | LOX IMVI melanoma 79.2% | SK-MEL-28 melanoma 83.7% | SK-MEL-2 melanoma 51.7%

O=C1c2nsnc2C(=O)c2c(F)c(F)c(F)c(F)c21
active: HT29 colon -54.8% | SNB-75 CNS -76.4% | SNB-19 CNS -86.8% | U251 CNS -76.3% | PC-3 prostate 7.59% | SK-MEL-5 melanoma -61.1% | UACC-62 melanoma -86.9% | LOX IMVI melanoma -49.4% | SK-MEL-28 melanoma -92.5% | SK-MEL-2 melanoma -75.4%

CCCc1cccc(CCC)c1O
inactive: HT29 colon 103% | SNB-75 CNS 118% | SNB-19 CNS 109% | U251 CNS 85.7% | PC-3 prostate 100% | SK-MEL-5 melanoma 104% | UACC-62 melanoma 107% | LOX IMVI melanoma 100% | SK-MEL-28 melanoma 117% | SK-MEL-2 melanoma 133%

CCN(CC)CCOc1ccc(C2=C(c3ccccc3)CCc3cc(OC)ccc32)cc1
inactive: SNB-75 CNS 44.2% | SNB-19 CNS 53.8% | U251 CNS 22.2%
active: HT29 colon -50% | PC-3 prostate 7.49% | SK-MEL-5 melanoma -68% | UACC-62 melanoma -60.2% | LOX IMVI melanoma -59.6% | SK-MEL-28 melanoma -96.2% | SK-MEL-2 melanoma -83.1%

CN(C)c1ccc(/C=C\c2ccnc3ccccc23)cc1
inactive: HT29 colon 51.7% | SNB-75 CNS 40.9% | SNB-19 CNS 79.9% | U251 CNS 73.9% | PC-3 prostate 67.3% | SK-MEL-5 melanoma 65.2% | UACC-62 melanoma 72.8% | LOX IMVI melanoma 72.7% | SK-MEL-28 melanoma 88.7% | SK-MEL-2 melanoma 18.7%

N#Cc1c(N2CCOCC2)nc2sc3cc(Cl)ccc3n2c1=N
inactive: HT29 colon 98.5% | SNB-75 CNS 63.7% | SNB-19 CNS 77.8% | U251 CNS 96.6% | PC-3 prostate 75.9% | SK-MEL-5 melanoma 78.3% | UACC-62 melanoma 89.4% | LOX IMVI melanoma 93% | SK-MEL-28 melanoma 103% | SK-MEL-2 melanoma 103%

CN(C)c1nc(N)nc(Cn2c(-c3nonc3N)nc3ccccc32)n1
inactive: HT29 colon 72.9% | SNB-75 CNS 56.4% | SNB-19 CNS 91.8% | U251 CNS 90.1% | PC-3 prostate 82.6% | SK-MEL-5 melanoma 86.9% | UACC-62 melanoma 73% | LOX IMVI melanoma 76.6% | SK-MEL-28 melanoma 82% | SK-MEL-2 melanoma 90.5%

Oc1[nH]c2ccccc2c1/C=c1/ccc2c(c1)N=C(c1cc(F)cc(F)c1)N=2
inactive: HT29 colon 57.6% | SNB-75 CNS 51.6% | SNB-19 CNS 67.9% | U251 CNS 53% | PC-3 prostate 26.2% | SK-MEL-5 melanoma 69.5% | UACC-62 melanoma 58.2% | LOX IMVI melanoma 52% | SK-MEL-28 melanoma 77.4% | SK-MEL-2 melanoma 41.2%

S=c1[nH]nc2sc3ccccc3n12
inactive: HT29 colon 101% | SNB-75 CNS 81.6% | SNB-19 CNS 106% | U251 CNS 105% | PC-3 prostate 112% | SK-MEL-5 melanoma 106% | UACC-62 melanoma 97.4% | LOX IMVI melanoma 99.2% | SK-MEL-28 melanoma 114% | SK-MEL-2 melanoma 103%

Cc1nn(-c2ccc(Cl)cc2)c2nc3c(nc12)C(=O)c1ccccc1-3
inactive: HT29 colon 65.1% | SNB-75 CNS 95.5% | SNB-19 CNS 87.2% | U251 CNS 47% | PC-3 prostate 54.9% | SK-MEL-5 melanoma 65.8% | UACC-62 melanoma 55.2% | LOX IMVI melanoma 51.2% | SK-MEL-28 melanoma 28.4% | SK-MEL-2 melanoma 79.7%

NC(=O)SCC(=O)Nc1ccccc1-c1ccccc1
inactive: HT29 colon 87.2% | SNB-75 CNS 138% | SNB-19 CNS 89.5% | U251 CNS 92.9% | PC-3 prostate 90.2% | SK-MEL-5 melanoma 111% | UACC-62 melanoma 81.5% | LOX IMVI melanoma 90.6% | SK-MEL-28 melanoma 116% | SK-MEL-2 melanoma 88.9%

NNC(=O)NO
inactive: HT29 colon 96% | SNB-75 CNS 85.9% | SNB-19 CNS 108% | U251 CNS 104% | PC-3 prostate 101% | SK-MEL-5 melanoma 105% | UACC-62 melanoma 106% | LOX IMVI melanoma 97.7% | SK-MEL-28 melanoma 107% | SK-MEL-2 melanoma 91.1%

O=c1[nH]c(=O)n(C2CC(O)C(CO)O2)cc1C(F)(F)F (stereo not given)
active: SK-MEL-2 melanoma -17.8%
inactive: HT29 colon 68.7% | SNB-75 CNS 57.6% | SNB-19 CNS 55.6% | U251 CNS 42% | PC-3 prostate 74.8% | SK-MEL-5 melanoma 29.8% | UACC-62 melanoma 29.6% | LOX IMVI melanoma 18.3% | SK-MEL-28 melanoma 75.2%

c1cnc2n[nH]c(Nc3ncnc4c3sc3ncccc34)c2c1
inactive: HT29 colon 95.4% | SNB-75 CNS 84% | SNB-19 CNS 101% | U251 CNS 97.1% | PC-3 prostate 104% | SK-MEL-5 melanoma 102% | UACC-62 melanoma 87.1% | LOX IMVI melanoma 85.6% | SK-MEL-28 melanoma 99% | SK-MEL-2 melanoma 103%

O=C1Nc2ccccc2C12Nc1cc(Cl)ccc1S2 (stereo not given)
inactive: HT29 colon 95.4% | SNB-75 CNS 59.8% | SNB-19 CNS 94% | U251 CNS 98.5% | PC-3 prostate 44.5% | SK-MEL-5 melanoma 81.7% | UACC-62 melanoma 80.9% | LOX IMVI melanoma 86.3% | SK-MEL-28 melanoma 138% | SK-MEL-2 melanoma 130%

Cc1ccc2c(c1)C(=O)/C(=C/c1ncc([N+](=O)[O-])n1C)O2
inactive: SNB-75 CNS 73.8% | SNB-19 CNS 11.8%
active: HT29 colon -19.8% | U251 CNS -19% | PC-3 prostate -2.93% | SK-MEL-5 melanoma -38.5% | UACC-62 melanoma -13% | LOX IMVI melanoma -3.36% | SK-MEL-28 melanoma -17.2% | SK-MEL-2 melanoma -57.8%

c1ccc(-c2nn[nH]n2)c(-c2ccc(CN3CCN(c4nsc5ccccc45)CC3)cc2)c1
inactive: HT29 colon 58.6% | SNB-75 CNS 91.1% | SNB-19 CNS 98.3% | U251 CNS 85.5% | PC-3 prostate 84.7% | SK-MEL-5 melanoma 97.2% | UACC-62 melanoma 91.4% | LOX IMVI melanoma 102% | SK-MEL-28 melanoma 113% | SK-MEL-2 melanoma 120%

COc1ccc(-c2cnnn2-c2cc(OC)c3c(c2)OCO3)cc1
inactive: SNB-75 CNS 23.1% | SNB-19 CNS 39.4% | SK-MEL-5 melanoma 18.1% | UACC-62 melanoma 26.8% | LOX IMVI melanoma 17.8% | SK-MEL-28 melanoma 55% | SK-MEL-2 melanoma 22.4%
active: HT29 colon 1.26% | U251 CNS 3.74% | PC-3 prostate 4.25%

Nc1nc(SCc2ccccc2Cl)c(-c2ccccc2)c(SCc2ccccc2Cl)n1
inactive: HT29 colon 64.3% | SNB-75 CNS 107% | SNB-19 CNS 116% | U251 CNS 86.9% | PC-3 prostate 76.3% | SK-MEL-5 melanoma 109% | UACC-62 melanoma 99.6% | LOX IMVI melanoma 84.7% | SK-MEL-28 melanoma 101% | SK-MEL-2 melanoma 120%
